# From PubChem BioAssay (NCATS)
# Inconclusive results are not listed. A call without a number means that no potency is given here. The source made the active and inactive calls. Calls come from the whole dose curve; as a rule, active = well fitted cell-killing curve with a large enough effect; inconclusive = small, poorly fitted or top-dose-only effect, or effect the other way; inactive = no such curve, though single readings can be large or run the other way.
# Legend:
# [1] = Viability qHTS for spleen associated tyrosine kinase inhibitor (SYKi) naive MV4-11 cells (AID 1963823); note: nearly all actives have a fitted effect of over 40% in size
# Summary of the method: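 qHTS, SYK inhibitor-naive MV4-11; 500 cells/well; 72 hr compound exposure, 37 C; CellTiter-Glo added, 10 min RT; luminescence read.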
# [2] = Viability qHTS for spleen associated tyrosine kinase inhibitor (SYKi) drug resistant MV4-11 cells (AID 1963824); note: nearly all actives have a fitted effect of over 35% in size
# Summary of the method: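 CellTiter-Glo luminescence, read 10 min after reagent addition, reports viability after a 72 hr compound exposure. Cells are an MV4-11 line made resistant to SYK inhibition, seeded at 500 per well onto compound-containing plates.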
# Potency is the fitted concentration of half-maximal effect.
Structure (SMILES),Potency [1],Potency [2],viability (% of control) [1],"viability, % of control [2]"
CCCCCCCOc1ccc(CCC(N)(CO)CO)cc1C(F)(F)F,7.42 µM (active),8.33 µM (active),–,–
C=C1C(O)C[C@@H]2C(C(=O)O)=CO[C@@H](O[C@@H]3O[C@H](CO)[C@@H](O)[C@H](O)[C@H]3OC(=O)c3ccc(O)cc3)[C@H]12 (some centres not stated),inactive,inactive,–,–
Cc1cccc(N(C)C(=S)Oc2ccc3c(c2)C2CCC3C2)c1 (configuration not stated),inactive,inactive,–,–
Oc1ccc(CCNCCCCCCNCCc2ccccc2)cc1O,26.6 µM (active),21.1 µM (active),–,–
Cc1ccc(C2(COC(=O)C(C)C)CO2)c(OC(=O)C(C)C)c1 (configuration not stated),1.8 µM (active),2.02 µM (active),–,–
CC1=CC[C@]2(C(=O)O[C@@H]3O[C@H](CO[C@@H]4O[C@H](CO)[C@@H](O[C@@H]5O[C@@H](C)[C@H](O)[C@@H](O)[C@H]5O)[C@H](O)[C@H]4O)[C@@H](O)[C@H](O)[C@H]3O)CC[C@]3(C)C(CCC4[C@@]5(C)C[C@@H](O)[C@H](O)[C@@](C)(CO)C5CC[C@]43C)C2C1C (some centres not stated),–,–,78.2% [at 9.25 µM] (inactive),86.5% [at 9.25 µM] (inactive)
COC(=O)[C@]12C(=O)C(C)=C(O)[C@@]1(C)C(C)=CC1[C@@]34CC[C@@H](OC(C)=O)C(C)(C)C3[C@H](C[C@]12C)OC4=O (some centres not stated),inactive,inactive,–,–
O=C(Nc1ncc(SCCN2CCCC2)s1)C1(c2ccc(S(=O)(=O)C3CC3)cc2)CC1C1CCCCC1 (configuration not stated),8.2 µM (active),8.2 µM (active),–,–
CC[C@H]1OC(=O)[C@H](C)C(=O)[C@H](C)[C@@H](OC2O[C@H](C)C[C@H](N(C)C)[C@H]2O)[C@@H](C)C[C@@H](C)C(=O)/C=C/[C@]1(C)O (some centres not stated),inactive,inactive,–,–
Cc1ccc(OCCSc2ncccn2)c(Br)c1,inactive,inactive,–,–
COc1cc(O)cc(C)c1C(=O)OC1C(CO)OC(OC2C(O)C(O)C(O)C(O)C2O)C(O)C1O (configuration not stated),inactive,inactive,–,–
C[C@]1(O)CC[C@@H]2C(C(=O)O)=CO[C@@H](O[C@@H]3O[C@H](COC(=O)/C=C/c4ccc(O)c(O)c4)[C@@H](O)[C@H](O)[C@H]3O)[C@@H]21,inactive,inactive,–,–
C=C1C(=O)O[C@@H]2C[C@@]3(C)C[C@@H](O)C[C@H](C)C3=C[C@H]12,5.17 µM (active),3.66 µM (active),–,–
C[C@@H]1O[C@@H](OC2C(O[C@H]3[C@H](O[C@H]4CC[C@@]5(C)C(CC[C@]6(C)C5CC=C5C7CC(C)(C)CC(O)[C@]7(C)CC[C@]56C)C4(C)C)O[C@H](C(=O)O)[C@@H](O)[C@@H]3O)OC(CO)C(O)C2O)[C@H](O)[C@H](O)[C@H]1O (some centres not stated),–,–,84.2% [at 9.25 µM] (inactive),97.3% [at 9.25 µM] (inactive)
Cc1nc(CN(C)c2ncnc3ccc(-c4ccc5c(c4)OCO5)cc23)cs1,3.26 µM (active),5.8 µM (active),–,–
CC1(C)C=Cc2c(ccc3c2N=C2C(C)(C)[C@@H]4C[C@]56CCCN5C(=O)[C@@]4(C[C@]23O)NC6=O)O1,inactive,inactive,–,–
NC(=O)[C@H](O[C@@H]1O[C@H](CO)[C@@H](O)[C@H](O)[C@H]1O)c1ccccc1,inactive,inactive,–,–
CC(C)CCNC(=O)[C@H](CC(C)C)NC(=O)[C@H]1O[C@@H]1C(=O)O,inactive,inactive,–,–
CN1CCN(CCCN2c3ccccc3Sc3ccc(S(=O)(=O)N(C)C)cc32)CC1,11.9 µM (active),10.6 µM (active),–,–
O=C(N/N=C/c1ccccc1O)c1ccncc1,0.944 µM (active),0.75 µM (active),–,–
CC(C)=CCC[C@](C)(O[C@@H]1O[C@H](CO)[C@@H](O)[C@H](O)[C@H]1O)[C@H]1CC[C@]2(C)[C@@H]1[C@H](O)CC1[C@@]3(C)CC[C@H](O)C(C)(C)C3[C@@H](O[C@@H]3O[C@H](CO)[C@@H](O)[C@H](O)[C@H]3O)C[C@]12C (some centres not stated),inactive,inactive,–,–
O=C(NS(=O)(=O)c1ccc(Br)s1)c1ccc(Cl)cc1Cl,7.31 µM (active),9.2 µM (active),–,–
CCOc1ccc(-c2cc(NC(=O)c3c(F)cccc3F)c(C(=O)O)s2)cc1,inactive,inactive,–,–
O=C(O)C[C@H]1CCC(=O)[C@@H]1C/C=C\CCOC1OC(CO)C(O)C(O)C1O (some centres not stated),inactive,inactive,–,–
COc1cc(O)cc2c1C(=O)OC(C)C2 (configuration not stated),inactive,inactive,–,–
COc1cc(CCO)ccc1O[C@@H]1O[C@H](CO)[C@@H](O)[C@H](O)[C@H]1O,inactive,inactive,–,–
